In PubChem BioAssay:
Activity calls are given as the source filed them. Unless noted, how the calls were made is not given here.

Tests used:
[1] = anti-His antibody binders, primary screen, artefact control for SMM control protein annotation, biochemical, small-molecule microarray, 635 nm fluorescence (AID 1128); conditions: anti-His Alexa647 antibody binding, higher = more signal;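 further: score merges feature fluorescence with signal-to-noise for each printed compound spot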
[2] = tested on: Human papillomavirus type 1a E7 protein (residues 1-88); experiment: HPV1a E7 small-molecule binders, primary screen, biochemical, small-molecule microarray, residues 1-88, 635 nm (AID 1129); conditions: small-molecule microarray binding, fluorescence 635 nm; higher = more signal
[3] = biological target: Focal adhesion kinase 1 (Homo sapiens) (UniProt Q05397); experiment: small-molecule microarray binders of FAK, primary screen, biochemical, 635/667 nm fluorescence, BSA, DTT (AID 1130); conditions: PTK2 binding, 635 nm fluorescence, higher = more signal;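 further: composite of spot emission at 667 nm and signal to noise over triplicate slides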
Chain of Focal adhesion kinase 1 (Homo sapiens) (Q05397 whole entry, looked up): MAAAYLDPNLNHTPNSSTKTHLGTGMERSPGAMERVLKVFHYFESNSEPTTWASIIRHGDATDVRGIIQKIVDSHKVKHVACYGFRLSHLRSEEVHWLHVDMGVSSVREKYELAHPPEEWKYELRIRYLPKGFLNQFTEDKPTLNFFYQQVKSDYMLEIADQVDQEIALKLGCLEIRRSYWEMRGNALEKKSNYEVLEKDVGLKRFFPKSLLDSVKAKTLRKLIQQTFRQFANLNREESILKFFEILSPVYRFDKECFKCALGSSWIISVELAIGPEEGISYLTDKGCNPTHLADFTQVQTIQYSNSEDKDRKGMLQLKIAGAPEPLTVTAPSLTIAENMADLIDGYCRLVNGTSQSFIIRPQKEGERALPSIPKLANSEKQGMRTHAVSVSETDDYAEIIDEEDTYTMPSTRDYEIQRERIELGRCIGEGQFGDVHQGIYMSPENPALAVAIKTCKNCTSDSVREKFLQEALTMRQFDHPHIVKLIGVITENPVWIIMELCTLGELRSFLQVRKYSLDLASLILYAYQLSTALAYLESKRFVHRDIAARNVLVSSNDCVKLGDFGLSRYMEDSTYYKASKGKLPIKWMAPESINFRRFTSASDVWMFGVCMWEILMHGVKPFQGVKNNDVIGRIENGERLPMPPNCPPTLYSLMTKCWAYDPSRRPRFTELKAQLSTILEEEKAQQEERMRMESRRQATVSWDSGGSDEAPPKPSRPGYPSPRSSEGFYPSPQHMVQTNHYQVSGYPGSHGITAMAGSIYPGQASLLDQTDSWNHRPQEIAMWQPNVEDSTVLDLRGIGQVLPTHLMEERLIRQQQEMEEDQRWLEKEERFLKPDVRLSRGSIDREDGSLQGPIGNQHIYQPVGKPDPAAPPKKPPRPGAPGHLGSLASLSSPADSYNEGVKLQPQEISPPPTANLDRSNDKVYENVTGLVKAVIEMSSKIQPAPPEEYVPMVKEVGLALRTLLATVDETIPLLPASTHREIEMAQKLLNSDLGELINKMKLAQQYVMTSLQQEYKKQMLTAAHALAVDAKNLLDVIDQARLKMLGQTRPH

[4] = tested on: Fibrinogen (Alexa647-labelled); experiment: fibrinogen binders on compound microarrays, profiling panel, artefact control for SMM control-protein annotation, biochemical, small-molecule microarray, 635/667 nm fluorescence (AID 1131); conditions: fibrinogen-A647 binding fluorescence, higher = more signal;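 further: z-score merges 667 nm fluorescence with per-spot signal-to-noise over triplicate slides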
[5] = biological target: Follistatin (Homo sapiens) (UniProt P19883); experiment: follistatin binders on small-molecule microarrays, primary screen, biochemical, small-molecule microarray, 635/667 nm fluorescence (AID 1132); conditions: FST binding, 635 nm fluorescence, higher = more signal
Chain of Follistatin (Homo sapiens) (P19883 whole entry, looked up): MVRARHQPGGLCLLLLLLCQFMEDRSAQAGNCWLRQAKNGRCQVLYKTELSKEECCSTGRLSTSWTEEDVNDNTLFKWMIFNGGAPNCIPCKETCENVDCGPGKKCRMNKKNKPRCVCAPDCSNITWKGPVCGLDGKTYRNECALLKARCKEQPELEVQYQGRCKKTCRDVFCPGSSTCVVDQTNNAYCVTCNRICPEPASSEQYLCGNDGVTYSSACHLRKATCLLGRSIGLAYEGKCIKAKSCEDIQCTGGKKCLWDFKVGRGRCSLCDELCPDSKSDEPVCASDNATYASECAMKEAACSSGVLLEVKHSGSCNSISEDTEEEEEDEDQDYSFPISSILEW

[6] = biological target: Fibroblast growth factor 2 (Homo sapiens) (UniProt P09038); experiment: FGF2 binders on small-molecule microarrays, primary screen, biochemical, small-molecule microarray, 635/667 nm fluorescence (AID 1133); conditions: small-molecule microarray binding, FGF2, fluorescence 635/667; higher = more signal
Chain of Fibroblast growth factor 2 (Homo sapiens) (P09038 whole entry, looked up): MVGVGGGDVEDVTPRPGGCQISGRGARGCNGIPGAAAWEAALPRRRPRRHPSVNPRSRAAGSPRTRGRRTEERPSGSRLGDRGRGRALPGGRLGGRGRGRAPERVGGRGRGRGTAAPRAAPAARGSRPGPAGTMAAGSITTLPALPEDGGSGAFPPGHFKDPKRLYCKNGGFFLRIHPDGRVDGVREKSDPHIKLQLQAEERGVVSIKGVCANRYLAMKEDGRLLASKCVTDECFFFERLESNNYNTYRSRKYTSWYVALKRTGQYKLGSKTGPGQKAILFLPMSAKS

[7] = mitochondrial membrane potential change in A549 cells, profiling panel, cell-based, JC-1 fluorescence, basal, 24 h, 100 nL (AID 1138); conditions: higher = more signal;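 further: A549 lung adenocarcinoma cells under basal conditions with no added stimulus; test concentration not given here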
Lefty1 = Lefty1 binders on small-molecule microarrays, primary screen, biochemical, small-molecule microarray, 635/667 nm fluorescence (AID 1139); conditions: small-molecule microarray binding, fluorescence 635/667; higher = more signal
[8] = tested on: wheat germ agglutinin (Triticum aestivum), Alexa647-labelled; experiment: wheat germ agglutinin binders on compound microarrays, profiling panel, artefact control for SMM control-protein annotation, biochemical, small-molecule microarray, 635/667 nm fluorescence (AID 1140); conditions: WGA-A647 binding, 635 nm fluorescence, higher = more signal;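 further: score merges 667 nm feature emission with signal to noise over triplicate slides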
[9] = biological target: Luciferin 4-monooxygenase (Photinus pyralis) (UniProt P08659); experiment: firefly luciferase enzyme inhibitors, primary screen, biochemical, luminescence, purified enzyme, 2006 set (AID 1141); conditions: SteadyGlo luminescence, 30 min, higher = more signal, called active from +8 up or from −8 down;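 further: cell-free assay with purified firefly luciferase at 100 ng per well in PBS; test concentration not given here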
Chain of Luciferin 4-monooxygenase (Photinus pyralis) (P08659 whole entry, looked up): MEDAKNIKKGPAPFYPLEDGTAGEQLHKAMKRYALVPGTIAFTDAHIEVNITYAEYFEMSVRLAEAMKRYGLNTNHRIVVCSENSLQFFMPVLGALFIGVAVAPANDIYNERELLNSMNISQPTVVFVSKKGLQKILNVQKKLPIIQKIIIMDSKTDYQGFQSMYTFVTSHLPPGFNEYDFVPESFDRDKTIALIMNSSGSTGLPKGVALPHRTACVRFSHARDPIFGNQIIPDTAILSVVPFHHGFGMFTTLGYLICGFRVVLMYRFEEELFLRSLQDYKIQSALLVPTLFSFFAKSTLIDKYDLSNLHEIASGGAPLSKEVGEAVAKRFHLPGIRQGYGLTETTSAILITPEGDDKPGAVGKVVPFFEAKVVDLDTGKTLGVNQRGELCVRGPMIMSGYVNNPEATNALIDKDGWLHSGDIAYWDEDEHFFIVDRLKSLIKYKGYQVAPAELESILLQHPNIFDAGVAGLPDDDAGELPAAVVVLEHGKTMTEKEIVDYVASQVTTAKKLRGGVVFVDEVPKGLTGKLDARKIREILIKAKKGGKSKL

[10] = tested on: Wnt5a (protein binding on small-molecule microarray); experiment: Wnt5a binders on small-molecule microarray, primary screen, biophysical, 635/667 nm fluorescence (AID 1142); conditions: 635 nm fluorescence, higher = more signal;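 further: fluorescence read at 667 nm with signal to noise per printed feature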
[11] = cell viability in Huh7 cells, primary screen, cytotoxicity control for HCV replication inhibitor project, CellTiter-Glo luminescence, basal, 48 h (AID 1143); conditions: Huh7 HCV replicon, higher = more signal, called active from +8 up or from −8 down;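 further: Huh7 hepatoma cells carrying a hepatitis C replication reporter with no stimulus; test concentration not given here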
[12] = P. aeruginosa biofilm formation inhibitors, primary screen, PAO1 strain, BacTiter-Glo luminescence, LB-PBS (AID 1144); conditions: 12 h, higher = more signal
[13] = CREB reporter modulators without forskolin, primary screen, cell-based, PC12, CRE-LacZ reporter, unstimulated (AID 1145); conditions: no forskolin, luminescence, 4.5 h, higher = more signal, called active from +8 up or from −8 down
[14] = CREB reporter modulators under forskolin, primary screen, cell-based, PC12, CRE-LacZ reporter, forskolin-stimulated (AID 1146); conditions: luminescence, 4.5 h, higher = more signal, called active from +8 up or from −8 down;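 further: PC12 cells with 6xCRE LacZ reporter stimulated by forskolin 10 µM; beta-galactosidase reporter signal reflecting CREB driven transcription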
[15] = biological target: Streptavidin (Streptomyces avidinii) (UniProt P22629); experiment: streptavidin binders on small-molecule microarray, primary screen, artefact control for SMM compound annotation, biophysical, 635/667 nm fluorescence (AID 1147); conditions: streptavidin binding, higher = more signal;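 further: signal reflects streptavidin binding to arrayed compounds as a control protein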
Chain of Streptavidin (Streptomyces avidinii) (P22629 whole entry, looked up): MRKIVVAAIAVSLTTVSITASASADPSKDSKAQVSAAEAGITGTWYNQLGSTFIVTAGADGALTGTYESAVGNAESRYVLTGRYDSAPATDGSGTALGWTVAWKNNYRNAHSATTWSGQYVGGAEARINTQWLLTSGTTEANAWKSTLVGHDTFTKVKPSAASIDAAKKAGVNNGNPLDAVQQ

[16] = small-molecule binders of probe aInhba, primary screen, biochemical, small-molecule microarray, 635/667 nm fluorescence (AID 1148); conditions: higher = more signal;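 further: score merges 667nm spot fluorescence with signal-to-noise for antibody binding to printed compounds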
Torsin-1A (Homo sapiens) [17] = biological target: Torsin-1A (Homo sapiens) (UniProt O14656); experiment: torsin A binders from cell lysate, primary screen, small-molecule microarray, wild-type, 635/667 nm (AID 1149); conditions: COS7 hTOR1A-WT lysate, 635 nm fluorescence, higher = more signal
Chain of Torsin-1A (Homo sapiens) (O14656 whole entry, looked up): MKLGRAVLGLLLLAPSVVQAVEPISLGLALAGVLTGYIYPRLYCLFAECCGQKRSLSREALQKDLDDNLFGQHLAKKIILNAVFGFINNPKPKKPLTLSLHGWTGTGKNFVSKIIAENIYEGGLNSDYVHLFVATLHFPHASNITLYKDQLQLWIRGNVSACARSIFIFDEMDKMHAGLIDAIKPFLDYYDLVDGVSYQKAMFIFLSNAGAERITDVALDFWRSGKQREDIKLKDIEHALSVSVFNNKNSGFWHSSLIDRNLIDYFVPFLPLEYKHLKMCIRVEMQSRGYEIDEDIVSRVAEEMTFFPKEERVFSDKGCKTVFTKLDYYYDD

Torsin-1A (Homo sapiens) [18] = biological target: Torsin-1A (Homo sapiens) (UniProt O14656); experiment: small-molecule binders of mutant TOR1A in lysate, primary screen, cell lysate, small-molecule microarray, COS7 lysate, 635/667 nm fluorescence (AID 1150); conditions: COS7 hTOR1A mutant lysate, 635 nm fluorescence, higher = more signal;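 further: score pools 667 nm emission and signal to noise measuring lysate protein binding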
[19] = tested on: Sonic hedgehog protein (Shh); experiment: small-molecule binders of Shh protein, primary screen, biochemical, small-molecule microarray, 635/667 nm fluorescence (AID 1151); conditions: small-molecule microarray binding, 635 nm fluorescence; higher = more signal;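 further: Shh protein binding to compounds spotted on small-molecule microarray slides; score combines spot fluorescence intensity with signal-to-noise across triplicate slides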

Structure (SMILES) | composite z-score [1] | composite z-score [2] | composite z-score [3] | composite z-score [4] | composite z-score [5] | composite z-score [6] | z-score [7] | composite z-score (Lefty1) | composite z-score [8] | z-score [9] | composite z-score [10] | z-score [11] | z-score [12] | z-score [13] | z-score [14] | composite z-score [15] | composite z-score [16] | composite z-score (Torsin-1A (Homo sapiens) [17]) | composite z-score (Torsin-1A (Homo sapiens) [18]) | composite z-score [19]
C=C/C=C/[C@H]1C(=C)CN([C@@H](Cc2ccccc2)C(=O)OC)[C@@H]1[C@H](O)Cc1ccccc1 | -0.677 | -0.748 | -0.526 | -0.108 | 0.174 | -0.348 | 0.0936 | -0.426 | 0.0321 | -0.494 (inactive) | -0.224 | -0.123 (inactive) | 0.0605 (inactive) | 5.75 (inactive) | 0.794 (inactive) | -0.663 | -0.0736 | -1.74 | -1.4 | 0.122
O=C1NC(=O)C2C1C=CC(C(O)c1ccccc1)N2Nc1ccc(Cl)cc1Cl (stereo not given) | 1.62 | 1.16 | 0.433 | 0.985 | 1.28 | 0.394 | -0.0329 | 1.4 | 0.763 | -1.44 (inactive) | 0.656 | -2.84 (inactive) | -1.4 (inactive) | 0.429 (inactive) | -0.12 (inactive) | 2.01 | 0.225 | 1.01 | 1.4 | 1.68
CO[C@H]1O[C@H](CO)[C@@H](OC(=O)Nc2ccc(Br)cc2)[C@H](OC(=O)c2cc3ccccc3[nH]2)[C@H]1OC(=O)c1cc2ccccc2[nH]1 | 1.69 | 1.14 | 0.468 | 0.967 | 0.729 | 0.355 | -1.07 | 0.311 | 0.723 | -1.75 (inactive) | 0.363 | -6.05 (inactive) | -2.24 (inactive) | 2.38 (inactive) | -1.15 (inactive) | 1.22 | 0.0342 | 0.154 | 0.46 | 0.819
